About 83,000 compounds went through this panel and 20% of them were active in at least one assay; those are over-represented in the sample as a whole.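 Negative percent growth values reflect cell death: -40 means 40% of the cells present at the start died, and -100 means all died.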 Unmarked numbers belong to inactive results. Activity calls are given as the source filed them. The calls were made as follows: active = growth percent below 10; inactive = the rest.
Key:
Assay in all cases: NCI-60 one-dose screen, 48 h (100 = growth as untreated, 0 = no growth, -100 = all killed)
Settings in all cases: 10 µM unless noted
DU-145 prostate = system: DU-145 prostate
K-562 leukemia = system: K-562 leukemia
MALME-3M melanoma = system: MALME-3M melanoma
MDA-MB-231 breast = system: MDA-MB-231 breast
RXF 393 renal = system: RXF 393 renal
SF-268 CNS = system: SF-268 CNS
SF-295 CNS = system: SF-295 CNS
SF-539 CNS = system: SF-539 CNS
UACC-257 melanoma = system: UACC-257 melanoma
M14 melanoma = system: M14 melanoma
HCT-15 colon = system: HCT-15 colon
SNB-75 CNS = system: SNB-75 CNS
SNB-19 CNS = system: SNB-19 CNS
U251 CNS = system: U251 CNS
PC-3 prostate = system: PC-3 prostate
SK-MEL-5 melanoma = system: SK-MEL-5 melanoma
UACC-62 melanoma = system: UACC-62 melanoma
LOX IMVI melanoma = system: LOX IMVI melanoma
SK-MEL-28 melanoma = system: SK-MEL-28 melanoma
HT29 colon = system: HT29 colon

Row | SMILES | growth (DU-145 prostate) | growth (K-562 leukemia) | growth (MALME-3M melanoma) | growth (MDA-MB-231 breast) | growth (RXF 393 renal) | growth (SF-268 CNS) | growth (SF-295 CNS) [%] | growth (SF-539 CNS) | growth (UACC-257 melanoma) | growth (M14 melanoma) | growth (HCT-15 colon) | growth (SNB-75 CNS) | growth (SNB-19 CNS) | growth (U251 CNS) | growth (PC-3 prostate) | growth (SK-MEL-5 melanoma) | growth (UACC-62 melanoma) | growth (LOX IMVI melanoma) | growth (SK-MEL-28 melanoma) | growth (HT29 colon)
1 | Cc1ccc(NC(=O)c2nc(S(C)(=O)=O)oc2-c2ccc(F)cc2)cc1Nc1ccc2ncn(C)c(=O)c2c1 | 57.8% | -22.8% (active) | 23.7% | 31% | 45% | 68.3% | 98.8 | 95.3% | 82.5% | 39.4% | 3.34% (active) | 105% | 126% | 69.7% | 88.6% | 78.9% | 85.8% | -71.5% (active) | 82.1% | –
2 | COc1ccc(C(=O)c2cc(C)c(OC)c(C)c2)cc1OC(=O)CCl | 9.37% (active) | 4.66% (active) | 63.1% | 22.9% | 37.7% | 27.6% | 11.8 | -26.1% (active) | 56.8% | 0.344% (active) | 13.1% | 69.8% | 30.8% | – | 25.9% | -18.4% (active) | 41.8% | 18.9% | 57.5% | –
3 | COc1ccc(-c2nn(-c3cccc(Cl)c3)cc2/C=C2\C(=N)N(c3ccccc3)N=C2N)cc1 | 37.6% | 1.77% (active) | 28.8% | 59% | 85% | 47.8% | – | -12.8% (active) | 58.4% | 5.51% (active) | 44.5% | 81.6% | 83.5% | 66.3% | 39.6% | 34.8% | -3.26% (active) | 6.46% (active) | 32.8% | 57.4%
4 | Cn1c(=O)c2c3c(oc2c2ccccc21)C(=O)c1ccccc1C3=O | 91% | 68.8% | 113% | 11.5% | 101% | 95.3% | – | 97.2% | 106% | 85.6% | 85% | 64.4% | 93.3% | 90.2% | 64.4% | 76.9% | 77% | 76.6% | 112% | 73.7%
5 | COc1ccc(-c2nsc3c2NC(=O)CC3c2ccc3c(c2)OCO3)cc1 (stereo not drawn) | 14.8% | 0.385% (active) | -1.91% (active) | 36% | 11.3% | 42.8% | – | -9% (active) | 60.2% | 18.2% | 29.4% | 7.61% (active) | 57.5% | 12.2% | 3.81% (active) | 25.8% | 42.7% | 37.9% | 56.5% | 3.39% (active)
6 | Clc1ncnc2scc(C3COc4ccccc4O3)c12 (stereo not drawn) | 76.8% | 69.8% | 58.7% | 98.3% | 99.6% | 101% | – | 94.1% | 93.2% | 88.4% | 79.8% | 65.2% | 100% | 90.4% | 98.8% | 90.4% | 98.2% | 41% | 83.8% | 103%
7 | C/C(=C\C(=N\N=C(N)N)c1ccc(Cl)cc1)c1ccc(Cl)cc1 | -91.4% (active) | -51.7% (active) | -64.6% (active) | -73.1% (active) | -95.8% (active) | -89.2% (active) | – | -73.7% (active) | -72.5% (active) | -79.7% (active) | -69.5% (active) | -82.9% (active) | -79.8% (active) | -93% (active) | -80% (active) | -98.7% (active) | -87.3% (active) | -59.1% (active) | -81% (active) | -70.1% (active)
8 | CCC1CCc2nc3sc(C(=O)Nc4cccc(F)c4)c(N)c3cc2C1 (stereo not drawn) | 60% | 28.6% | 34.8% | 78.3% | 65.8% | 68.2% | – | 58.8% | 49.5% | 47.5% | 31.7% | 51.7% | 76.9% | 56.3% | 63.6% | 41.9% | 39.5% | 61.3% | 59.7% | 33.5%
9 | Cc1cc(N=Nc2ccc(-c3ccc(N=Nc4ccc(O)c(C(=O)O)c4)cc3)cc2)c(N)c(N=Nc2ccc(C(=O)O)cc2)c1N | 110% | 75.1% | 95.2% | 102% | 94.7% | 98.7% | – | 93.2% | 110% | 86.5% | 74.8% | 82.5% | 95.5% | 88.4% | 78.1% | 87% | 71.2% | 93.9% | 80.6% | 76.6%
10 | COc1ccc(C2=CC(c3ccc(OC)cc3Br)N3C=CSC3=N2)cc1 (stereo not drawn) | 66.2% | 9.34% (active) | 89.9% | 75% | 84.6% | 77.1% | – | 77.5% | 80% | 25.2% | 27.5% | 63.7% | 62.3% | 37.2% | 50.4% | 78.7% | 71.2% | 16.6% | 84% | -6.33% (active)
11 | Cc1cc(C)cc(CCCCCCCCCCCCCCCCCC(=O)O)c1 | 108% | 115% | 108% | 120% | 107% | 103% | – | 106% | 106% | 98% | 102% | 97.2% | 115% | 110% | 106% | 102% | 106% | 104% | 119% | 110%
